Laboratory results published in the supplement of paper PMC10849652.
Of roughly 7,900 targets only a part is listed; those with a hit were picked by preference. About 0.6% of all pairs of compound and target were hits. Values without a mark were called inactive.

How the values were obtained:
Experiment in all cases: log2 fold change, soluble protein after heating vs DMSO (PISA); higher = thermal stabilisation; K562 cells, 10 uM, 30 min; active = over 0.2 and 3.5 SD of the protein, either way, in both replicates (recomputed)
[1] = compound: Cc1ccc(NC(=O)c2ccc(CN3CC[C@H](N(C)C)C3)c(C(F)(F)F)c2)cc1Nc1nccc(-c2cncnc2)n1 [bafetinib]
Method in brief: (§1)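 Soluble protein was quantified by TMTpro 16plex LC-MS/MS after channel sums were equalised. It was obtained as the supernatant after 21,000xg for 90 min from pooled aliquots of K562 cells (2×10^6 cells/mL, 10 μM compound, 30 min) heated for 3 min across 48°C-58°C and extracted in PBS with 0.5% NP-40 at 4°C. Thermal stability values are relative to control samples and come from duplicates. They are given as log2 fold changes.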

[2] = compound: Cc1cccc(CC(=O)N2CCc3c2ccc(-c2cn(C)c4ncnc(N)c24)c3F)n1
Method in brief: as §1

[3] = compound: Cc1cn(-c2cc(NC(=O)c3ccc(C)c(Nc4nccc(-c5cccnc5)n4)c3)cc(C(F)(F)F)c2)cn1 [nilotinib]
Method in brief: as §1

[4] = compound: Cc1nc(Nc2n[nH]c3c2CN(C(=O)N[C@H](CN(C)C)c2ccccc2)C3(C)C)c2sccc2n1
Method in brief: as §1

[5] = compound: Cc1nc(Nc2ncc(C(=O)Nc3c(C)cccc3Cl)s2)cc(N2CCN(CCO)CC2)n1 [dasatinib]
Method in brief: as §1

[6] = compound: Cc1ncc(-c2ccnc(Nc3ccc(S(C)(=O)=O)cc3)n2)n1C(C)C
Method in brief: as §1

[7] = compound: Cn1cc(-c2ccc3c(c2)CCN3C(=O)Cc2cccc(C(F)(F)F)c2)c2c(N)ncnc21
Method in brief: as §1

[8] = compound: Cn1cc(-c2ccc3nnc(C(F)(F)c4ccc5ncccc5c4)n3n2)cn1
Method in brief: as §1

[9] = compound: Cn1cncc1[C@@](N)(c1ccc(Cl)cc1)c1ccc2c(c1)c(-c1cccc(Cl)c1)cc(=O)n2C [tipifarnib]
Method in brief: as §1

[10] = compound: FC(F)(F)c1ccc(/C=C/c2nc(COc3ccc(CCCCn4ccnn4)cc3)co2)cc1 [mubritinib]
Method in brief: as §1

[11] = compound: NC(=O)Nc1cc(-c2cccc(F)c2)sc1C(=O)N[C@H]1CCCNC1
Method in brief: as §1

[12] = compound: NC(=O)c1cnc(N[C@@H]2CCCC[C@@H]2N)nc1Nc1cccc(-n2nccn2)c1
Method in brief: as §1

[13] = compound: NC1(c2ccc(-c3nc4ccn5c(=O)[nH]nc5c4cc3-c3ccccc3)cc2)CCC1
Method in brief: as §1

[14] = compound: NCC(=O)Nc1ccc(-n2nc(C(F)(F)F)cc2-c2ccc3c(ccc4ccccc43)c2)cc1
Method in brief: as §1

[15] = compound: Nc1ccccc1NC(=O)c1ccc(CNC(=O)OCc2cccnc2)cc1 [entinostat]
Method in brief: as §1

[16] = compound: O=C(CCCCCCC(=O)Nc1ccccc1)NO [vorinostat]
Method in brief: as §1

[17] = compound: O=C(CCCCCCNC(=O)c1cnc(N(c2ccccc2)c2ccccc2Cl)nc1)NO [citarinostat]
Method in brief: as §1

[18] = compound: O=C(O)c1ccc2c(c1)nc(Nc1cccc(Cl)c1)c1ccncc12 [silmitasertib]
Method in brief: as §1

[19] = compound: O=C1NC(=O)C(c2cnc3ccccn23)=C1c1cn2c3c(cc(F)cc13)CN(C(=O)N1CCCCC1)CC2
Method in brief: as §1

[20] = compound: c1cc(OCCN2CCCCC2)cc(-c2n[nH]c3ccc(-c4nnc[nH]4)cc23)c1
Method in brief: as §1

Sequence of UniProt Q8NBJ9 (Q8NBJ9 whole entry, looked up): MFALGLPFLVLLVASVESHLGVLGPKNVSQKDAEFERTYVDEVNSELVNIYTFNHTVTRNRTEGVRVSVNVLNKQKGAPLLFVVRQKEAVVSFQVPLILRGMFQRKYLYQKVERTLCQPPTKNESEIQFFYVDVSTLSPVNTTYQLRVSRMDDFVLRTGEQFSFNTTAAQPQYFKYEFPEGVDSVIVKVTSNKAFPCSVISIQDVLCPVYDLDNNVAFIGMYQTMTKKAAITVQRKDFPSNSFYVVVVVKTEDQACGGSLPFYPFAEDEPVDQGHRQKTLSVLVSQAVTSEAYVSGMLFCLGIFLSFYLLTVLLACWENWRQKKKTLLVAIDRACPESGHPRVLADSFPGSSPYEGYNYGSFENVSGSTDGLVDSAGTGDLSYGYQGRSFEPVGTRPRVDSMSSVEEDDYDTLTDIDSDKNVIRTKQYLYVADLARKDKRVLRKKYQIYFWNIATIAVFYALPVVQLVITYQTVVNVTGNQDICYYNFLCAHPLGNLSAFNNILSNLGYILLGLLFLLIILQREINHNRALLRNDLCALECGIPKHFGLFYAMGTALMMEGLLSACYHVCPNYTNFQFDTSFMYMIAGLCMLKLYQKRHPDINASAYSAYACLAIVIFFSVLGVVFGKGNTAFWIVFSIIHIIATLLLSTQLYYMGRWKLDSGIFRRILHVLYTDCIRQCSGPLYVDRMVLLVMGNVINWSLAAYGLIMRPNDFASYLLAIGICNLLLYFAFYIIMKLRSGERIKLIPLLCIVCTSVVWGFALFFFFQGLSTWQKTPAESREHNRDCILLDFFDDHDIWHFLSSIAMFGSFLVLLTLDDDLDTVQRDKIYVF
Sequence of UniProt Q53H47 (Q53H47 whole entry, looked up): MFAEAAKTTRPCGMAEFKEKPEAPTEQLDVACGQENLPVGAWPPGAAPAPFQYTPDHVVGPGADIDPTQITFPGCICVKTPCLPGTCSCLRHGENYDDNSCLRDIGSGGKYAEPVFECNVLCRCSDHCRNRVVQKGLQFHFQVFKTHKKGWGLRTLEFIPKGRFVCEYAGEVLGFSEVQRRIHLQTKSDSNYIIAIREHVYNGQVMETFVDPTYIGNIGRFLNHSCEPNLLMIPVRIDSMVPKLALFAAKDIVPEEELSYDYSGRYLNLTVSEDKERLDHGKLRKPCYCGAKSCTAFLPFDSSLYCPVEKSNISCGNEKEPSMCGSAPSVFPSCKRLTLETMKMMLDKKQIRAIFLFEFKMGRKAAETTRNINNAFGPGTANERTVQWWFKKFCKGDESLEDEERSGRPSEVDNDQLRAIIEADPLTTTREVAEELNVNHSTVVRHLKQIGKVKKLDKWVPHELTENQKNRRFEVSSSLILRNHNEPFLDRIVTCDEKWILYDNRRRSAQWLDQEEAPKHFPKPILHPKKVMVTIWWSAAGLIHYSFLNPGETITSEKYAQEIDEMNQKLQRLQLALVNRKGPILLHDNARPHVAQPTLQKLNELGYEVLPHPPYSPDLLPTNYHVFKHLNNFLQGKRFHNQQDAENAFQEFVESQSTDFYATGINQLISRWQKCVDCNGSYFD
Sequence of UniProt O95059 (O95059 whole entry, looked up): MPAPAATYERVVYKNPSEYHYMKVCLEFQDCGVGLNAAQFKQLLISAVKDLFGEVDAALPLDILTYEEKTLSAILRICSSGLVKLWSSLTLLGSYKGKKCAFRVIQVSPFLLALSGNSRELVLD
Sequence of UniProt Q13546 (Q13546 whole entry, looked up): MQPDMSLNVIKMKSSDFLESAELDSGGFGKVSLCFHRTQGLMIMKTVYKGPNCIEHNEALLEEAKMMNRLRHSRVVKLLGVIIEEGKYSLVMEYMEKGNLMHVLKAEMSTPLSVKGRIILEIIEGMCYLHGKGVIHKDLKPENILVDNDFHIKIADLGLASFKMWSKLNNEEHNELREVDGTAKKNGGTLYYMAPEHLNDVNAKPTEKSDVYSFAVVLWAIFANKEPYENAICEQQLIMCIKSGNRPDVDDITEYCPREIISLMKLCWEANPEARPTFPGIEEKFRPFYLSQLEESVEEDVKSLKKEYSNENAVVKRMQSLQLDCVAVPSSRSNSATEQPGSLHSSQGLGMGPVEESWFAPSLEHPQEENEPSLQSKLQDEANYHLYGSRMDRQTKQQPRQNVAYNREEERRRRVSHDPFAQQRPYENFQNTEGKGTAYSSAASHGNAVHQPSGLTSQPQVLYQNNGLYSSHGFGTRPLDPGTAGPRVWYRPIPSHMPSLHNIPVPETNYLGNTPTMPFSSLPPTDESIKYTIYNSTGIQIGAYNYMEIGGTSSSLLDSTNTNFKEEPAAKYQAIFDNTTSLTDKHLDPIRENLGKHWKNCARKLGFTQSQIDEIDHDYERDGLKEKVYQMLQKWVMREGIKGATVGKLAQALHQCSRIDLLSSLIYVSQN
Sequence of UniProt Q13530 (Q13530 whole entry, looked up): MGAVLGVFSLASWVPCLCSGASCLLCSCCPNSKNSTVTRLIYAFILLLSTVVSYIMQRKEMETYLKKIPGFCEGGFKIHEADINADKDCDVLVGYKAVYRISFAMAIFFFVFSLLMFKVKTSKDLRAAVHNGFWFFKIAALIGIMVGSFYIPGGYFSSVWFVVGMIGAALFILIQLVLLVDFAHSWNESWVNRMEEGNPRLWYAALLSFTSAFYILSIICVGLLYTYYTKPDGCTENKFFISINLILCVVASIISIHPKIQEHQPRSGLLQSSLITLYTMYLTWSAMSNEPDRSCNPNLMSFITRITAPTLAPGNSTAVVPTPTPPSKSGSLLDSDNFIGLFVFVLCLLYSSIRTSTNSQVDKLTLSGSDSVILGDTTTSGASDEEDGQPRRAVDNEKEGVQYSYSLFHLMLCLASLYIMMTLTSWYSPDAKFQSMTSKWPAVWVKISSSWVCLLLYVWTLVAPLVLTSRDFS
Sequence of UniProt Q8IZV5 (Q8IZV5 whole entry, looked up): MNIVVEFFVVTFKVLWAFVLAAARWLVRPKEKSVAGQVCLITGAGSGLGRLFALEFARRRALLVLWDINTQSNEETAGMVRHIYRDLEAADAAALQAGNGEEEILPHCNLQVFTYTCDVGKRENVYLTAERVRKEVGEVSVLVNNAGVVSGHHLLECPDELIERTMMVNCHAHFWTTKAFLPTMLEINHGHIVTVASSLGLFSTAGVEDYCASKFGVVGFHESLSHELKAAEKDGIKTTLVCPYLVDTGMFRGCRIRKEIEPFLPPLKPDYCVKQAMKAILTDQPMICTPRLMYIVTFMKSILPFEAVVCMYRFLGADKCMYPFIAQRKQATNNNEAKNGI
Sequence of UniProt Q9H2M9 (Q9H2M9 whole entry, looked up): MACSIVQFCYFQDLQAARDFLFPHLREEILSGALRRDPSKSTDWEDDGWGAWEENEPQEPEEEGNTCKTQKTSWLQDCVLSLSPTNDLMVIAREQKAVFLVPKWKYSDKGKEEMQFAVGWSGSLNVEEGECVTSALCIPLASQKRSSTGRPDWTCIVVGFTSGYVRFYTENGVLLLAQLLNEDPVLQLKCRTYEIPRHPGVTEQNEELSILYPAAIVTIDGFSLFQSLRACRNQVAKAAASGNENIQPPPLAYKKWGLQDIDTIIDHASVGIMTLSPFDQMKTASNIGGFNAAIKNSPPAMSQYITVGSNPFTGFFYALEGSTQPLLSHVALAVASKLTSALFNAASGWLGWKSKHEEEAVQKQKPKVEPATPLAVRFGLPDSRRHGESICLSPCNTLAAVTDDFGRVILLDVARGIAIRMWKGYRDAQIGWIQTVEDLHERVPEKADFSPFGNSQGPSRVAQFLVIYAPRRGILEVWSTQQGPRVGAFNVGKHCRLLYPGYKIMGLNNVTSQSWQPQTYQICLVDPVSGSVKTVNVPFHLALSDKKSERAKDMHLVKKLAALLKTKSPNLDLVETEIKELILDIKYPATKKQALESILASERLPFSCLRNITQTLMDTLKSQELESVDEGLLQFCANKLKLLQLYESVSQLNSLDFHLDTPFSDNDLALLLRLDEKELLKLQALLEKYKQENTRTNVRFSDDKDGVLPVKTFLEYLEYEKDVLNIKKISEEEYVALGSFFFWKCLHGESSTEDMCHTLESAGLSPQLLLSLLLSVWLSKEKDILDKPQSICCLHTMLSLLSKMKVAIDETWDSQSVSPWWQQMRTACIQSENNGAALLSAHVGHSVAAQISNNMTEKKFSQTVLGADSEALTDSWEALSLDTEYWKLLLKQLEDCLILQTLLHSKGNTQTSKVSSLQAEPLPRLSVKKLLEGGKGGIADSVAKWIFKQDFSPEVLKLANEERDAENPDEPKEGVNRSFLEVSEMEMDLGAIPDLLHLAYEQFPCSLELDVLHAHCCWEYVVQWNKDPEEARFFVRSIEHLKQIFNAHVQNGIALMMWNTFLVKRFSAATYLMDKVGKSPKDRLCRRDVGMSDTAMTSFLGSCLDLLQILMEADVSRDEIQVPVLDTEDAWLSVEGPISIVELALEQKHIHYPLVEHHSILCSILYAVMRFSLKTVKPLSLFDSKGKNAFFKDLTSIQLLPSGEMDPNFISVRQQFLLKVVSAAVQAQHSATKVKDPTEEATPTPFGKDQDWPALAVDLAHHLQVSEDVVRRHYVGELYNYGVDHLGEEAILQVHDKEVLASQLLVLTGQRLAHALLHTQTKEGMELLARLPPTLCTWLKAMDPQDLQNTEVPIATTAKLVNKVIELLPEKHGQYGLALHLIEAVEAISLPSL
Sequence of UniProt Q5TA31 (Q5TA31 whole entry, looked up): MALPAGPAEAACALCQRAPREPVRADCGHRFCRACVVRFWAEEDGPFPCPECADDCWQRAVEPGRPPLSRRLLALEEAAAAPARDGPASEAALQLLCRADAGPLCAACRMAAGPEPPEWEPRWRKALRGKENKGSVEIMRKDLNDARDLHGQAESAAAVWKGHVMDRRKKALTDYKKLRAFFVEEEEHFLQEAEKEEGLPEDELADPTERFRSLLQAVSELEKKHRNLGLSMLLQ

Target | log2 fold change [1] | log2 fold change [2] | log2 fold change [3] | log2 fold change [4] | log2 fold change [5] | log2 fold change [6] | log2 fold change [7] | log2 fold change [8] | log2 fold change [9] | log2 fold change [10] | log2 fold change [11] | log2 fold change [12] | log2 fold change [13] | log2 fold change [14] | log2 fold change [15] | log2 fold change [16] | log2 fold change [17] | log2 fold change [18] | log2 fold change [19] | log2 fold change [20]
RPP14 (UniProt O95059) | 0.045 | 0 | -0.014 | 0.019 | 0.063 | -0.013 | -0.078 | -0.054 | 0.003 | -0.084 | 0.063 | -0.006 | -0.003 | 0.138 | -0.065 | -0.033 | 0.051 | 0.06 | 0.027 | -0.107
RIPK1 (UniProt Q13546) | 0.209 | 1.12 (active) | -0.007 | -0.196 | 0.197 | 1.18 (active) | 1.49 (active) | -0.052 | -0.121 | -0.089 | 0.037 | -0.06 | -0.092 | -0.009 | 0.088 | -0.014 | -0.006 | 0.025 | 0.205 | 0.047
SETMAR (UniProt Q53H47) | 0 | -0.07 | -0.104 | 0.117 | -0.013 | 0.163 | 0.028 | 0.127 | 0.054 | 0.04 | 0.11 | -0.024 | 0.05 | -0.078 | -0.032 | 0.004 | -0.629 (active) | -0.064 | -0.105 | -0.255
SIDT2 isoform 2 (UniProt Q8NBJ9) | -0.24 | -0.025 | -0.005 | 0.104 | 0.041 | 0.025 | -0.003 | 0.038 | 0.073 | -0.001 | 0.057 | -0.01 | -0.086 | 0.297 | -0.064 | -0.107 | 0.002 | -0.067 | 0.029 | 0.108
RDH10 (UniProt Q8IZV5) | -0.031 | 0.15 | 0.051 | -0.032 | 0.237 (active) | -0.014 | 0.37 (active) | 0.183 | 0.028 | 0.106 | -0.033 | -0.017 | -0.016 | 0.015 | 0.015 | -0.069 | -0.019 | -0.097 | -0.039 | 0.012
RAC1 (UniProt P63000) | 0.184 | -0.017 | 0.073 | 0.045 | 0.007 | 0.048 | 0.024 | -0.037 | 0.106 | 0.026 | 0.093 | 0.043 | 0.018 | 0.051 | 0.047 | 0.084 | -0.087 | -0.078 | 0.065 | 0.146
SERINC3 (UniProt Q13530) | -0.031 | -0.035 | 0.02 | 0.039 | -0.123 | 0.07 | -0.014 | -0.077 | -0.115 | 0.009 | -0.111 | -0.027 | -0.195 | -0.267 | -0.07 | -0.044 | -0.093 | 0.054 | 0.018 | -0.031
RAB3GAP2 (UniProt Q9H2M9) | 0.059 | 0.091 | -0.026 | -0.088 | -0.14 | 0.006 | -0.077 | -0.029 | -0.046 | -0.087 | -0.049 | -0.067 | -0.089 | -0.04 | 0.057 | 0.106 | 0.089 | 0.095 | 0.099 | -0.065
REL (UniProt Q04864) | -0.185 | 0.03 | -0.094 | -0.438 (active) | -0.115 | -0.018 | 0.013 | 0.059 | -0.011 | 0.034 | -0.053 | -0.131 | -0.108 | 0.028 | -0.007 | -0.122 | 0.053 | 0.053 | -0.054 | -0.09
RNF187 (UniProt Q5TA31) | 0.009 | 0.088 | 0.029 | -0.041 | 0.022 | -0.001 | -0.105 | 0.006 | -0.07 | 0.102 | 0.004 | -0.056 | -0.033 | 0.07 | -0.019 | 0.095 | 0.054 | 0.012 | -0.061 | 0.035
RPS14 (UniProt P62263) | 0.265 | -0.061 | 0.029 | 0.184 | -0.011 | -0.047 | -0.081 | -0.091 | 0.07 | -0.05 | 0.056 | 0.142 | 0.149 | 0.08 | -0.033 | -0.106 | -0.089 | -0.041 | 0.209 | -0.069
RPS5 (UniProt P46782) | 0.2 | 0.002 | 0.046 | 0.178 | 0.069 | -0.035 | -0.122 | -0.08 | 0.042 | 0.007 | 0.035 | 0.105 | 0.153 | 0.133 | -0.043 | 0 | -0.052 | -0.07 | 0.094 | -0.12
RPS16 (UniProt P62249) | 0.279 | -0.026 | 0.07 | 0.207 | 0.053 | -0.019 | -0.078 | -0.048 | 0.107 | -0.066 | 0.086 | 0.08 | 0.182 | 0.043 | -0.043 | 0.017 | -0.044 | -0.097 | 0.093 | -0.119
RAC3 (UniProt P60763) | 0.015 | -0.221 | 0.03 | 0.036 | -0.169 | -0.016 | 0.107 | 0.064 | 0.03 | -0.008 | -0.142 | 0.067 | 0.058 | -0.002 | -0.14 | -0.037 | -0.007 | 0.016 | -0.083 | 0.176
RPS25 (UniProt P62851) | 0.259 | -0.007 | 0.015 | 0.174 | 0.07 | -0.032 | -0.177 | -0.077 | 0.062 | -0.068 | -0.043 | 0.071 | 0.192 | 0.053 | -0.072 | 0.032 | -0.066 | -0.061 | 0.107 | -0.052
RBM8A (UniProt Q9Y5S9) | -0.013 | -0.014 | -0.047 | -0.063 | 0.001 | 0.126 | -0.02 | 0.065 | 0.019 | 0.013 | -0.044 | 0.075 | -0.045 | -0.068 | 0.037 | -0.025 | 0.03 | 0.011 | -0.019 | -0.076
